A short description of assay [1]: qHTS assay to identify small molecule antagonists of the glucocorticoid receptor (GR) signaling pathway - cell viability counter screen (AID 720693). Also: nearly all actives have a fitted effect of over 55% in size.
A short description of assay [2]: qHTS assay for identifying genotoxic compounds that show differential cytotoxicity against isogenic chicken DT40 cell lines with known DNA damage response pathways - wild type cell line (AID 743012). Also: nearly all actives have a fitted effect of over 60% in size. Also: potency is read from the fitted curve at half-maximal effect. A digest of the protocol: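 Luminescent ATP viability signal (CellTiter-Glo, 30 min RT) recorded after wild type DT40 cells were incubated with compounds for 40 h at 37 C/5% CO2.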

Assay [3] can be described thus: qHTS assay for identifying genotoxic compounds that show differential cytotoxicity against isogenic chicken DT40 cell lines with known DNA damage response pathways - Rev3 mutant cell line (AID 743014). Also: nearly all actives have a fitted effect of over 55% in size. Also: potency is read from the fitted curve at half-maximal effect.
Assay [4] is described as follows: qHTS assay for identifying genotoxic compounds that show differential cytotoxicity against isogenic chicken DT40 cell lines with known DNA damage response pathways - Rad54/Ku70 mutant cell line (AID 743015). Also: nearly all actives have a fitted effect of over 60% in size. Also: potency is read from the fitted curve at half-maximal effect.
Assay [5] is described as follows: qHTS assay to identify small molecule antagonists of the androgen receptor (AR) signaling pathway - cell viability counter screen (AID 743033; also: nearly all actives have a fitted effect of over 45% in size). A general note: Quantitative high-throughput screening tests each substance at several concentrations.
Assay [6] has as its target Androgen receptor (Homo sapiens) (UniProt P10275). Nature of the assay: qHTS assay to identify small molecule antagonists of the androgen receptor (AR) signaling pathway (AID 743035; active = well fitted inhibition curve with a large enough effect in the signal ratio in the repeat runs, not every such curve was filed as active; the % refers to the signal ratio). The gist of the method: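 Quantitative HTS of the Tox21 10K library used HEK293 AR-UAS-bla cells stimulated with R1881 alongside compound for 16 h at 37C, followed by beta-lactamase FRET detection (LiveBLAzer B/G, 2 h, RT).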

Assay [7] shares this target. Description: qHTS assay to identify small molecule agonists of the androgen receptor (AR) signaling pathway (AID 743036; active = well fitted activation curve with a large enough effect in the signal ratio in the repeat runs, with a control signal flat, not every such curve was filed as active; the % refers to the signal ratio). A digest of the protocol:
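AR-UAS-bla HEK293 cells, plated 4 h before dosing, were treated with compound for 16 h at 37C. beta-Lactamase reporter read after 2 h with LiveBLAzer B/G FRET substrate at room temperature.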

Assay [8] has the same target. Description: qHTS assay to identify small molecule agonists of the androgen receptor (AR) signaling pathway using the MDA cell line (AID 743040; also: nearly all actives have a fitted effect of over 20% in size). A digest of the protocol: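 Luciferase read-out, ONE-Glo, 30 min RT. Cells: MDA-kb2 AR-luc, MMTV promoter with AR and GR response elements. Compound exposure 16 h, 37C, 0% CO2, after 5 h pre-incubation. qHTS agonist mode.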

Assay [9] is described as follows: qHTS assay to identify small molecule antagonists of the androgen receptor (AR) signaling pathway using the MDA cell line - cell viability counter screen (AID 743041; also: nearly all actives have a fitted effect of over 45% in size). The gist of the method: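 Cytotoxicity counter screen: MDA-kb2 AR-luc cells, compound + R1881, 16 h, 37C, 0% CO2; CellTiter-Fluor added at 15.5 h, fluorescence read after 30 min.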
Assay [10] deals with Androgen receptor (Homo sapiens) (UniProt P10275). Nature of the assay: qHTS assay to identify small molecule antagonists of the androgen receptor (AR) signaling pathway using the MDA cell line (AID 743042; also: nearly all actives have a fitted effect of over 55% in size; also: potency is read from the fitted curve at half-maximal effect). The gist of the method: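 MDA-kb2 breast carcinoma cells carrying MMTV-luciferase (AR/GR responsive) were co-treated with compounds and the agonist R1881 for 16 h at 37C. Inhibition read as ONE-Glo luminescence; CellTiter-Fluor fluorescence measured in parallel for cytotoxicity.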

Where “and” joins values, the source holds several entries; their conditions need not be identical. Identical values can stand only once. Records with an inconclusive call do not appear. Some compounds were tested as several samples or in several runs, with calls that do not always agree. Calls of active or inactive are those of the source. Unless noted, calls follow the shape of the dose curve; as a rule, active = well fitted curve in the direction sought with a large enough effect in the repeat runs; inconclusive = weak or mixed curves; inactive = no such curve, though single readings can be large; an effect the other way counts as inactive or inconclusive.

Androgen receptor (Homo sapiens), sequence (P10275 whole entry, looked up): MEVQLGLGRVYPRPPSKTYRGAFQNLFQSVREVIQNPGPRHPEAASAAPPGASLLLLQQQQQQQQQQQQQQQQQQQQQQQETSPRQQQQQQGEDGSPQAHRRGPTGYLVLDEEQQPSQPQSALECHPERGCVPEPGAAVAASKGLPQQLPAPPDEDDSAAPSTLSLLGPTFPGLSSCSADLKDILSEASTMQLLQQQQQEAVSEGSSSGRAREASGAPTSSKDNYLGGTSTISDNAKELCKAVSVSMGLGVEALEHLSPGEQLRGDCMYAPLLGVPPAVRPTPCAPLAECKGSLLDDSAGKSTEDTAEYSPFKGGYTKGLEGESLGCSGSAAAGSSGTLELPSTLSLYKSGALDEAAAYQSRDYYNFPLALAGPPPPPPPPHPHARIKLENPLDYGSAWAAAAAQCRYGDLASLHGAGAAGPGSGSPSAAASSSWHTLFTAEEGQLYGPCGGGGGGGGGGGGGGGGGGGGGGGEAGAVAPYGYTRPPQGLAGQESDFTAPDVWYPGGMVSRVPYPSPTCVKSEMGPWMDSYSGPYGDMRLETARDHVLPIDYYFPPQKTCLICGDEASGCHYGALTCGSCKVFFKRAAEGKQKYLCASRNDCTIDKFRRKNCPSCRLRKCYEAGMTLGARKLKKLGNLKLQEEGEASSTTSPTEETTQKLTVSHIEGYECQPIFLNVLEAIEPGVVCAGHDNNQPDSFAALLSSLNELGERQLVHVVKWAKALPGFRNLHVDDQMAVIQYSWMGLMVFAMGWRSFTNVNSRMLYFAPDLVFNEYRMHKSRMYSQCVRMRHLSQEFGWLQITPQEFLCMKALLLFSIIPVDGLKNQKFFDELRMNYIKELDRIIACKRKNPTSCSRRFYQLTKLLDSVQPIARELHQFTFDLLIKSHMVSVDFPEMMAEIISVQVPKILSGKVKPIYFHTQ

In the case of `COCCOCCOC`, the Potency entry in [1], in assay [2], in assay [3], in assay [4], in [6] and in assay [8] was “inactive” in each case. For the same molecule, the Potency entry in [9] and in assay [10] was “inactive” throughout. The molecule was called inactive in assay [5] and in [7].

With `NC(=O)c1ccc([N+](=O)[O-])cc1Cl`, the Potency entry in [1], in [2], in assay [3] and in [4] was “inactive” each time. Besides, the molecule was called inactive in assay [5].

For the molecule `O=[N+]([O-])c1ccc(O)cc1`, the Potency result in assay [1] is “inactive”. For the same molecule, the Potency in assay [2] was 27.3 µM (active) and 61.1 µM (active); in [3], “inactive and 43.3 µM (active) and 54.5 µM (active)”; in assay [4], “inactive and 54.5 µM (active)”. Also, the molecule was called inactive in assay [5].

Consider `C#C[C@]1(O)CC[C@H]2[C@@H]3CCC4=CC(=O)CC[C@@H]4[C@H]3CC[C@@]21CC`, for which the Potency result in assay [1] is “inactive”. Besides, the Potency entry in assay [2] is “inactive and 24.3 µM (active)”; in assay [3] it was “inactive and 27.3 µM (active)”; in assay [4] it was “inactive and 19.3 µM (active) and 54.5 µM (active)”. Further, the call in assay [5] was inactive.

On to `NCCNc1cccc2ccccc12`, for which the Potency entry in assay [1], in assay [2], in [4], in assay [6], in [8] and in assay [9] was “inactive” in each case. In addition, the Potency entry in [3] is “inactive and 54.4 µM (active)”; in assay [10], “inactive and 54.4 µM (active)”. Moreover, the molecule was classed as inactive in assay [5] and in assay [7].

`CC(=O)c1ccc(S(=O)(=O)NC(=O)NC2CCCCC2)cc1`: the Potency entry in assay [1], in assay [2], in [3], in assay [4], in assay [6] and in [8] was “inactive” throughout. Besides, in assay [10], the Potency entry was “inactive”. Besides, the molecule was called inactive in assay [5] and in assay [7].

Take `COc1ccccc1NC(=O)CC(C)=O`: the Potency result in assay [1], in assay [2], in assay [3] and in assay [4] was “inactive” in each case. The call in assay [5] was inactive.

As to `CC1=C(/C=C/C(C)=C/C=C/C(C)=C/C(=O)O)C(C)(C)CCC1`, the Potency result in [1] is “inactive”. In addition, the Potency in [2] was 33.5 µM (active) and 54.4 µM (active); in assay [3] it was 77 µM (active) and 61.1 µM (active); in assay [4], 29.8 µM (active) and 61.2 µM (active) and 54.4 µM (active). Besides, the result in assay [5] was inactive.

For `O=C1OC(c2ccc(O)cc2)(c2ccc(O)cc2)c2ccccc21`, the Potency entry in assay [1], in assay [8], in [9] and in assay [10] was “inactive” throughout. Moreover, the Potency in assay [2] was 38.3 µM (active); in assay [3], 17.1 µM (active); in [4], 27.1 µM (active). The call in assay [5] and in assay [7] was inactive.

As to `CC(=O)CCC(C)C`, the Potency result in assay [1], in [2], in assay [3] and in assay [4] was “inactive” each time. The molecule was classed as inactive in assay [5].

With `CCCCCCCCCCCCCC(=O)OC(C)C`, the Potency result in assay [1], in assay [2], in assay [3], in assay [4], in assay [6] and in assay [8] was “inactive” throughout. For the same molecule, the Potency entry in assay [9] and in assay [10] was “inactive” in each case. Also, the outcome in assay [5] and in assay [7] was inactive.

With `C=C(C)OC(C)=O`, the Potency result in assay [1], in [2], in assay [3] and in assay [4] was “inactive” in each case. Besides, the molecule was classed as inactive in [5].

Turning to `CCN1CCCC1=O`, the Potency result in [1], in assay [2], in assay [3] and in [4] was “inactive” each time. For the same molecule, the outcome in assay [5] was inactive.

On to `COCC(C)N` (centres undefined), for which the Potency result in assay [1], in [2], in [3], in [4], in [6] and in assay [8] was “inactive” each time. Moreover, the Potency result in assay [9] and in [10] was “inactive” throughout. Further, the molecule was called inactive in assay [5] and in assay [7].

Regarding `Cc1cccc(Nc2cc(Cl)nc(SCC(=O)O)n2)c1C`, the Potency entry in assay [1], in [2], in assay [3], in assay [4], in assay [6] and in [8] was “inactive” each time. Also, the Potency entry in [10] was “inactive”. Further, the call in assay [5] was inactive.

Take `COc1cc(C=O)ccc1O`: the Potency result in assay [1], in assay [2], in [3], in assay [4], in assay [8] and in [9] was “inactive” in each case. In addition, in assay [10], the Potency entry is “inactive”. Further, the call in assay [5] and in [7] was inactive.

`Nc1cccc(N)c1`: the Potency entry in [1] and in [2] was “inactive” throughout. In addition, the Potency in assay [3] was 17.2 µM (active) and inactive; in assay [4], 61 µM (active) and inactive. The result in assay [5] was inactive.

With `C=C(C)C(N)=O`, the Potency entry in assay [1], in assay [2], in assay [3] and in assay [4] was “inactive” in each case. In addition, the molecule was called inactive in assay [5].

With `CC(=O)OC/C=C(C)/C=C/C=C(C)/C=C/C1=C(C)CCCC1(C)C`, the Potency entry in [1] was “inactive”. Also, the Potency was 61.1 µM (active) in [2]; “inactive and 59.6 µM (active) and 54.5 µM (active)” in [3]; 47.4 µM (active) and 30.6 µM (active) in [4]. Also, the molecule was classed as inactive in [5].

As to `NC(=O)NO`, the Potency result in [1], in assay [2] and in assay [4] was “inactive” throughout. The Potency result in assay [3] was “inactive and 61.1 µM (active)”. Further, the result in assay [5] was inactive.

With `Cc1cccc(C)c1O`, the Potency result in [1], in assay [2], in assay [3], in assay [4], in [6] and in [8] was “inactive” in each case. The Potency entry in assay [10] is “inactive”. Further, the result in assay [5] and in assay [7] was inactive.

For `COc1cc(O)c(C(=O)c2ccccc2)cc1S(=O)(=O)O`, the Potency entry in assay [1], in assay [2], in [3], in assay [4], in [6] and in assay [9] was “inactive” throughout. In addition, the Potency entry in assay [10] is “inactive”. In addition, the result in [5] and in [7] was inactive.

On to `COC(=O)c1ccc(O)cc1`, for which the Potency result in assay [1], in [2], in assay [3], in assay [4] and in assay [9] was “inactive” throughout. For the same molecule, in assay [5], the call was inactive.

Consider `CCCCC/C(C=O)=C\c1ccccc1`, for which the Potency result in [1], in assay [2], in [3] and in assay [4] was “inactive” throughout. Also, in assay [5], the molecule was classed as inactive.
